# Vaccinia mCherry – qHTS for Stage-Specific Inhibitors of Vaccinia Orthopoxvirus: mCherry Reporter Primary qHTS. 310,000 compounds, 0.63% hits. Vaccinia virus mCherry reporter infection, fluorescence. Potency, µM (series often up to 36.5 µM), usual class: inhibitors. AID 720579, 2013; calls by dose curve; tested in A549 cells; also: nearly all actives have a fitted effect of over 35% in size
# VACV Venus inh – qHTS for Stage-Specific Inhibitors of Vaccinia Orthopoxvirus: Venus Reporter Primary qHTS; Potency, µM (top dose mostly 36.5 µM), actives largely listed as inhibitors; Vaccinia virus Venus reporter expression, fluorescence; AID 720580, 2013; 330,000 compounds, 0.46% hits; calls by dose curve; tested in A549 cells; also: nearly all actives have a fitted effect of over 30% in size
# HCMV antiviral – qHTS Assay for inhibitors of the human cytomegalovirus (HCMV) | 410,000 compounds, 4.5% hits | activity change, negative = inhibition, % at 57.5 µM | AID 1259415, 2018 | HFF cells, HCMV-luciferase reporter, 72 h; stronger effect = lower value; in the data active = activity change below about -60%; inconclusive = no clear call, values can overlap the other calls; inactive = above about -39%
#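 Human foreskin fibroblasts infected with luciferase-reporter HCMV at MOI 1 PFU/cell, compounds at two doses. Luciferase measured 72 h post infection; normalized to buffer-only basal and Salinomycin (10uM) controls.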
# FMDV inh – High Throughput Screening for Foot and Mouth Disease Virus Antivirals; FMDV antiviral cell-based qHTS; Potency, µM (titrated, usually from 57.9 µM), hits mostly inhibitors; 410,000 compounds, 1.2% hits; AID 1159524, 2015; calls by dose curve; tested in HEK293T cells; also: read-out not given here; nearly all actives have a fitted effect of over 45% in size
# HCV inh – qHTS Assay for Inhibitors of Hepatitis C Virus (HCV) | Huh7.5.1 HCVcc-Cre infection, luciferase reporter, 44 h | Potency, µM (titrated, usually from 41.8 µM), most hits filed as inhibitors | 340,000 compounds, 3.4% hits
#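 Compounds are dispensed onto cells plated 4 h earlier at 1,000 per well, with HCVcc-Cre virus (about 0.5 moi) added next. Following 44 h of culture, luminescent signal is measured for 15 sec after 15 min with substrate at room temperature.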
# FBPA Giardia inh – qHTS Assay for Inhibitors of Fructose-1,6-bisphosphate Aldolase from Giardia Lamblia; A8B2U2; purified Giardia FBPA; AID 2451, 2010; 290,000 compounds, 0.71% hits; Potency, µM (titrated, usually from 59.6 µM), hits mostly inhibitors; also: nearly all actives have a fitted effect of over 55% in size
# Target sequence (A8B2U2 whole entry, looked up): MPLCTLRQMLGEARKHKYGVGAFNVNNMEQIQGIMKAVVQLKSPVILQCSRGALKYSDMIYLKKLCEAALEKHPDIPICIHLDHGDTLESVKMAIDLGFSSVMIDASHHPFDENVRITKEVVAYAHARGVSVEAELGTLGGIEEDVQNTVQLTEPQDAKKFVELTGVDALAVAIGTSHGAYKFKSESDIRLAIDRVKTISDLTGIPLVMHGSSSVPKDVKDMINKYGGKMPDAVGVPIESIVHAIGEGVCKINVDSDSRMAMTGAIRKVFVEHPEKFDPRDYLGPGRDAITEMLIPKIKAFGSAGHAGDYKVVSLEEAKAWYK
#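 Giardia FBPA (40 nM reagent) was preincubated 10 min at RT with compound (up to 57.5 uM final), then substrate plus GAPDH/TPI/NAD/arsenate coupling system with diaphorase/resazurin was added; resorufin fluorescence (525/598 nm) was read after 20 min.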
# Hits are given with their value; 0 = inactive; ? = inconclusive; - = no result shown; [ ] = another dose, or the depositor's remark. A selection: hits, their analogues and other compounds. The true share with any hit is near 7.5%. Unless noted, calls follow the shape of the dose curve; as a rule, active = well fitted curve in the direction sought with a large enough effect; inconclusive = small, poorly fitted or top-dose-only effect, or another doubt; inactive = no such curve, though single readings can be large; an effect the other way counts as inactive or inconclusive.
SMILES,Vaccinia mCherry,VACV Venus inh,HCMV antiviral,FMDV inh,HCV inh,FBPA Giardia inh
O=c1c2ccccc2sc2c(CO)ccc(NCCN3CCCCC3)c12,?,10µM,-98,?,?,-
Cc1ccc(C(=O)NCCN2CCCC2)cc1,-,0,0,0,0,0
COc1ccc(/C=C2\N=C(c3ccccc3Cl)NC2=O)cc1,-,-,-73,0,?,0
Cc1nn(-c2ccccc2)c(C)c1C(=O)OCC(N)=O,-,-,0,0,0,0
Cc1nc2ccc(F)cc2cc1C(=O)Nc1ccc(Cl)c(Cl)c1,0,0,-61.3,0,0,0
O=c1cc(C(F)(F)F)[nH]c2ccccc12,-,-,0,0,0,0
COc1ccc(CN2C(=O)C(n3c(C)ccc3C)c3cc(OC(F)(F)F)ccc32)cc1 (stereo not given),-,-,-88,-,-,-
COc1ccc(CC(=O)N2CCc3c([nH]c4ccccc34)C2c2ccc(SC)cc2)cc1 (stereo not given),0,0,0,0,-,-
C/C(=N\NC(=O)c1nnn(-c2nonc2N)c1-c1ccccc1)c1ccccc1O,2µM,?,-89.2,0,6.31µM,0
Cc1cc(C)c(S(=O)(=O)Nc2ccccn2)c(C)c1,-,-,0,0,0,0
O=C(Nc1cccc(OC(F)(F)F)c1)c1cnc(N2CCN(Cc3cccc(C(F)(F)F)c3)C2=O)o1,-,-,0,-,-,-
CCN1CCN(CCCNC(=O)c2ccc3c(c2)N(Cc2ccccc2)CCS3)CC1,-,-,0,0,10µM,-
Cc1cccc(C)c1NC(=S)NCCSc1ccc(Cl)cc1,0,0,?,0,10µM,0
Cc1onc(-c2ccccc2Cl)c1C(=O)N(Cc1nc(-c2ccccc2)no1)C1CCCCC1,-,-,0,0,11.2µM,0
Cc1ccc(C)c(NC(=S)Nc2ncccc2C)c1,0,0,0,0,?,?
Cc1cn(CC(=O)NCCCc2ccccc2)c(=O)[nH]c1=O,0,0,0,0,2.82µM,-
Cc1ccc(S(=O)(=O)N2CCN(CCOc3cccc(C)c3)CC2)cc1,-,-,0,?,?,-
CN(Cc1cnc2ccccn12)C(=O)c1cc(NC(=O)c2ccccc2)cc2ncn(C3CCCC3)c12,0,0,-,0,-,-
Cc1cc(C)nc(N2CCCC(C(=O)Nc3ccc4nc(C)c(C)nc4c3)C2)n1 (stereo not given),-,-,0,0,5.6µM,0
COc1ccc(C(=O)n2cc(C(=O)c3cc(C)ccc3O)cn2)cc1OC,0,0,0,?,?,0
CCc1noc(C)c1C(=O)Nc1nc(-c2ccc(OC)c(OC)c2)cs1,0,0,0,18µM,?,-
C=C1C(=O)O[C@@H]2[C@H]1CC[C@H](C)[C@]1(O)CCC(=O)[C@@]21C,-,-,-68,0,?,0
C/C(=N/OCC(=O)NCCCCCCNC(=O)CO/N=C(/C)c1cccs1)c1cccs1,0,0,?,0,22.4µM,0
CCS(=O)(=O)N1Cc2ccccc2CC1C(=O)NCCc1ccccc1 (stereo not given),0,0,0,0,0,0
CC(C)c1ccccc1-n1c(SCC(=O)c2ccc3c(c2)NC(=O)CO3)nc2ccccc2c1=O,0,0,0,?,13µM,0
SMILES,Vaccinia mCherry,VACV Venus inh,HCMV antiviral,FMDV inh,HCV inh,FBPA Giardia inh
CCNC(=O)Oc1ccc(-c2csnn2)cc1,0,0,0,32µM,0,0
Clc1ccc2nc(N3CCCCC3)[nH]c2c1,-,-,0,0,?,0
CN1c2ccccc2Oc2c(c(=O)n(C)c(=O)n2C)C1c1cccc([N+](=O)[O-])c1 (stereo not given),-,0,0,0,3.5µM,0
CCN(CC)c1ccc(NS(=O)(=O)c2ccc(-c3coc(C)n3)cc2)c(C)c1,0,0,0,0,-,-
OC1(C#Cc2c(-c3ccsc3)oc3ccc(N4CCOCC4)cc23)CCCCC1,?,?,0,0,5.6µM,-
COc1cc(OC)c(OC)cc1/C=C1/Cc2ccccc2C1=O,-,-,0,0,?,0
COc1ccc(-c2cncnc2-c2ccc(OC)cc2O)cc1,-,-,-63.8,?,0,0
N#CC(CO)(Cc1ccc(OC(F)F)cc1)c1nc2ccccc2[nH]1 (stereo not given),0,0,0,0,?,0
O=C(OCc1ccc([N+](=O)[O-])cc1)c1cc(S(=O)(=O)N2CCCCC2)ccc1N1CCOCC1,0,0,?,0,?,-
CCOc1ccc(CN(C)Cc2cc(=O)oc3c(C)c(C)ccc23)cc1OC,0,0,0,?,11µM,-
COC(=O)c1ccc(NC(=S)N2CCN(Cc3ccccc3Cl)CC2)cc1,-,-,0,0,0,0
Cc1ccccc1NC(=O)C(=O)NCC(c1ccc2c(c1)OCO2)N1CCN(c2ccccc2)CC1 (stereo not given),0,0,?,0,-,-
CCOc1ccc(CNC(=O)c2cccn2-c2nnc(N3CCCCC3)s2)cc1OC,0,0,0,0,-,-
CCN(CC)CCNc1ccc(CO)c2sc3ccccc3c(=O)c12,0,?,-96,?,?,0
Cc1ccc(NC(=O)c2nc[nH]c2C(=O)N(C)CCO)cc1,0,0,0,0,-,-
O=C(CCCC(=O)OCC(Cl)=C(Cl)Cl)Nc1ccc(F)cc1,0,0,?,0,0,0
